Assay outcomes (PubChem BioAssay)
Hits are enriched below; roughly 12% of the tested compounds scored in any of these assays.
Sfp inh = blocks B. subtilis Sfp PPTase activity. AID 1490. 310,000 compounds, 3.5% hits. Potency, µM, hits mostly inhibitors. Biochemical Sfp PPTase activity, qHTS. Q9F4F7;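 also: the enzyme is Sfp with the accession as filed and its product quenches rhodamine fluorescence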
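Sfp 15 nM + cpd, 15 min RT; start w/ rhodamine-CoA 5 uM, BHQ-2-YbbR 12.5 uM (final); 50 mM Hepes pH 7.6, 10 mM MgCl2, 0.01% NP-40, 0.01% BSA; read 525/598 nm at 0 and 30 min.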
G9a inh = inhibitors of human histone lysine methyltransferase G9a; AID 504332; Potency, µM (highest dose often 102 µM), most hits filed as inhibitors; G9a H3K9 monomethylation, AlphaScreen, 2 h; Q96KQ7; 350,000 compounds, 8.8% hits; also: nearly all actives have a fitted effect of over 75% in size
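Readings reflect AlphaScreen signal from monomethyl-H3K9 antibody detection. HMT at 20 nM; substrate b-H3K9 500 nM; cofactor SAM 20 uM; 2 h RT reaction; compounds tested as titrations in qHTS with 15 min preincubation.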
JMJD2A Tudor = blocks the human JMJD2A Tudor domain | O75164 | AlphaScreen JMJD2A-Tudor / H3K4me3 peptide binding | Potency, µM (doses to about 114 µM), hits mostly inhibitors | 390,000 compounds, 4.4% hits | AID 504339; also: nearly all actives have a fitted effect of over 50% in size
Target sequence (O75164 whole entry, looked up, the tested form may be a part): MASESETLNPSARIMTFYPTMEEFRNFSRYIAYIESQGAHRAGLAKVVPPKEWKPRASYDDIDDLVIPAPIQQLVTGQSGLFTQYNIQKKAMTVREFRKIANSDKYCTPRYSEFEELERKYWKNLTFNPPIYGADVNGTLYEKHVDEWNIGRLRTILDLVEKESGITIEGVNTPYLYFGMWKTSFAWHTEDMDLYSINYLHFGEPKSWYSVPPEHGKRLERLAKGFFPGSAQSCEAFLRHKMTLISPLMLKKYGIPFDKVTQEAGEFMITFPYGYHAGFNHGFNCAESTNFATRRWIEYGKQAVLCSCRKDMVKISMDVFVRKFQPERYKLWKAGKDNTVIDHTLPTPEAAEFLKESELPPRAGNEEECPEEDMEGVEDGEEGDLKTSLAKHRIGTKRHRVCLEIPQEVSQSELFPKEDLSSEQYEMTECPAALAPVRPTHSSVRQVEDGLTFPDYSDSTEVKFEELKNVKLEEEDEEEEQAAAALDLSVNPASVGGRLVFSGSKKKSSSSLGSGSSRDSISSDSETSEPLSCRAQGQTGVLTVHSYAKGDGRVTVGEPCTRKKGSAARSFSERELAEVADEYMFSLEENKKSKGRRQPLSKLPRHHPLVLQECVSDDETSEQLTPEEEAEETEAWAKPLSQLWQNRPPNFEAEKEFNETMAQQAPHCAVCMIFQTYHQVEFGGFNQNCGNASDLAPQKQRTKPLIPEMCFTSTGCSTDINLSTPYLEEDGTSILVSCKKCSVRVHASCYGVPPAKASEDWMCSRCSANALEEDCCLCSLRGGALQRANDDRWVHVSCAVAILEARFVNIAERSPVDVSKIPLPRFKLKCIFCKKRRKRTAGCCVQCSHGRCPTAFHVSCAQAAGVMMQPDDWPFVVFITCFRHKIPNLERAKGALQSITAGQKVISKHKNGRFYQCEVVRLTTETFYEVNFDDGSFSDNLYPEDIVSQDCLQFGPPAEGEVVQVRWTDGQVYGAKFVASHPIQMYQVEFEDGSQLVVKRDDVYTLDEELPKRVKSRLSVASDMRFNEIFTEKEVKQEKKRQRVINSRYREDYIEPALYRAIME
HP1b chromo inh = HP1-beta chromodomain-methylated histone interaction inhibition; Potency, µM (titrated, usually from 114 µM), usual class: inhibitors; 390,000 compounds, 0.56% hits; AlphaScreen HP1-beta / biotin-H3K9me3 peptide binding; also: nearly all actives have a fitted effect of over 70% in size
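HP1-beta protein (50 nM final) preincubated 30 min at room temperature with biotinylated H3(1-18)K9me3 peptide (50 nM) in PBS pH 7.4, 0.01% Tween-20, then compound added for 30 min. AlphaScreen streptavidin donor/nickel chelate acceptor beads (10 ug/mL final), 30 min dark, luminescence read.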
L3MBTL1 inh = L3MBTL1 (human) inhibition. Q9Y468. AlphaScreen L3MBTL1–H3K9me1 peptide binding. Potency, µM (doses to about 57.1 µM), most hits filed as inhibitors. 230,000 compounds, 0.66% hits; also: nearly all actives have a fitted effect of over 60% in size
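Displacement of a biotinylated histone H3(1-15) peptide monomethylated at Lys9 (75 nM) from L3MBTL1 (50 nM) was measured by AlphaScreen after a 30 min room-temperature compound incubation; cefsulodin titration served as intraplate control.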
BAZ2B block = inhibitors of human BAZ2B bromodomain | AlphaScreen BAZ2B-H3K14Ac peptide displacement | Potency, µM (titrated, usually from 114 µM), hits mostly inhibitors | 360,000 compounds, 4.4% hits | AID 504333; also: nearly all actives have a fitted effect of over 60% in size
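Inhibition is scored as reduced AlphaScreen emission. The BAZ2B/b-H3(5-23)K14Ac complex (50 nM each) in PBS pH 7.4, 0.01% Tween-20 meets compound (up to 110 uM) for 30 min at RT before bead addition.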
Large screens that a line does not name were inactive; ! = not confirmed by another sample. Calls follow the shape of the dose curve; as a rule, active = well fitted curve in the direction sought with a large enough effect; inconclusive = small, poorly fitted or top-dose-only effect, or another doubt; inactive = no such curve, though single readings can be large; an effect the other way counts as inactive or inconclusive.

COc1ccc(-c2sc3cc(OC)c(OC)cc3c2C#CC2(O)CCCCC2)cc1	BAZ2B block 79.4µM (no result: Sfp inh)
CSCc1nc2sc(C(=O)Nc3nc(C)cs3)c(C)c2c(=O)[nH]1	G9a inh 45µM, BAZ2B block inconclusive
Cc1ccccc1NC(=O)c1ccc(CNS(=O)(=O)c2ccc3c(c2)C(C)(C)C(=O)N3C)cc1	none (no result: Sfp inh, L3MBTL1 inh)
Cc1cccc(NC2=C(NCCO)C(=O)c3ccccc3C2=O)c1	G9a inh 32µM, JMJD2A Tudor 56µM, HP1b chromo inh 20µM, L3MBTL1 inh inconclusive, BAZ2B block 20µM
COc1ccc(C(=O)NNC(=O)C(=O)N2CCCCC2)cc1OC	G9a inh inconclusive, JMJD2A Tudor 25µM (no result: L3MBTL1 inh)
CCS(=O)(=O)NCC(c1cccnc1)N1CCN(c2ccccc2OC)CC1 (stereo not drawn)	G9a inh inconclusive
COc1ccc(OC)c(NC(=O)N2CCN(Cc3nc4ccc(C)cc4o3)CC2)c1	BAZ2B block inconclusive (no result: Sfp inh, L3MBTL1 inh)
CC(C)(O)C1Cc2cc(/C=C/C(=O)O)c(O)cc2O1 (stereo not drawn)	Sfp inh 6.3µM, G9a inh 2µM, JMJD2A Tudor 4µM, HP1b chromo inh inconclusive, BAZ2B block 20µM
CC(C)NC[C@H](O)c1ccc(O)c(O)c1	Sfp inh 4µM!, G9a inh 8.9µM!
COc1ccc(NC(=O)CSc2nnc(C3CC3)n2C)cc1	JMJD2A Tudor 10µM
CCOC(=O)c1c(S(=O)(=O)N2CCCC(C(=O)Nc3cccc(C#N)c3)C2)c(C)n(C)c1C (stereo not drawn)	BAZ2B block inconclusive (no result: Sfp inh, L3MBTL1 inh)
Cc1nnc(SCC(=O)Nc2ccccc2NC(=O)CSc2nnc(C)s2)s1	none (no result: L3MBTL1 inh)
C/C=C/C=C/C(=O)Nc1cccc(C2=NOC3(C2)C[C@H](C(N)=O)N(C(=O)CC(c2ccccc2)c2ccccc2)C3)c1 (stereo partly drawn)	Sfp inh 40µM, BAZ2B block inconclusive (no result: JMJD2A Tudor, HP1b chromo inh, L3MBTL1 inh)
Cc1ccc(Cl)cc1NC(=O)c1oc2ccc(S(=O)(=O)N(C)C3CCCCC3)cc2c1C	none (no result: Sfp inh, L3MBTL1 inh)
Clc1ccc(OCCn2ccnc2)c2ccccc12	JMJD2A Tudor inconclusive, BAZ2B block inconclusive (no result: L3MBTL1 inh)
CCOc1ccc(C2C(C#N)=C(N)N(N(C)C)C3=C2C(=O)CC(C)(C)C3)cc1 (stereo not drawn)	G9a inh 35µM (no result: L3MBTL1 inh)
CCNC(=S)N1CCc2cc(OC)c(OC)cc2C1COc1ccc(OC)cc1 (stereo not drawn)	G9a inh 50µM, JMJD2A Tudor inconclusive, BAZ2B block inconclusive (no result: L3MBTL1 inh)
CCCCC(=O)NNC(=S)NC(=O)c1ccc(C)cc1	Sfp inh inconclusive, G9a inh 11µM
CCCOC(=O)N1CCN(/[N+]([O-])=N/Oc2ccc([N+](=O)[O-])cc2[N+](=O)[O-])CC1	JMJD2A Tudor inconclusive (no result: G9a inh, L3MBTL1 inh, BAZ2B block)
COC(=O)CCC(=O)OC1(C)C(=O)C=C2C=C(C3CC3)N(c3ccc(OC)cc3)C=C2C1=O (stereo not drawn)	none (no result: G9a inh, JMJD2A Tudor, HP1b chromo inh, L3MBTL1 inh, BAZ2B block)
COC1=C/C(=C/c2c(N)n3nc(-c4ccc(C)cc4)sc3nc2=O)C=CC1=O	G9a inh inconclusive, JMJD2A Tudor inconclusive, BAZ2B block 50.1µM
Cc1ccc(C)c(Nc2nc(N)c3ccccc3n2)c1	G9a inh 50.1µM
COc1cc(CNn2c(C)n[nH]c2=S)cc(Br)c1OCc1ccc(F)cc1	G9a inh 22.4µM, BAZ2B block inconclusive
O=C(NCc1ccccc1C(F)(F)F)C12CN(Cc3ccccc3)CC1C(c1ccc([N+](=O)[O-])cc1)=NO2 (stereo not drawn)	Sfp inh 2.2µM, G9a inh inconclusive
CCCC1(C)C(C#N)(C#N)C1(C#N)C#N	G9a inh 8.9µM (no result: Sfp inh, JMJD2A Tudor, HP1b chromo inh, L3MBTL1 inh, BAZ2B block)
CCOC(=O)c1ccc(NC(=O)CC2Sc3ccc(C(F)(F)F)cc3NC2=O)cc1 (stereo not drawn)	none (no result: Sfp inh, L3MBTL1 inh)
Nc1n[nH]c(N)c1N=Nc1cccc(C(F)(F)F)c1	G9a inh 71µM, JMJD2A Tudor inconclusive, BAZ2B block 40µM (no result: L3MBTL1 inh)
CCCCn1cnc2c(=S)nc(N)[nH]c21	Sfp inh 14µM, G9a inh 6.3µM, JMJD2A Tudor 11µM, BAZ2B block inconclusive
Cc1cc2oc(C(=O)Nc3sc4c(c3C(=O)NCC3CCCO3)CCCC4)cc(=O)c2cc1C (stereo not drawn)	none (no result: Sfp inh, L3MBTL1 inh)
COc1ccccc1N1CCN(S(=O)(=O)c2c(C)sc3ncn(CC(=O)N(C)c4ccc(Cl)cc4)c(=O)c23)CC1	none (no result: Sfp inh, L3MBTL1 inh)
Cc1ncc(CO)c2c1Oc1nc(-c3ccccc3)nc(SCC(=O)N3CCCCC3)c1C2	G9a inh 40µM, JMJD2A Tudor inconclusive (no result: L3MBTL1 inh)
CC(C)(C)NC(=O)C(c1c[nH]c2ccccc12)N(C(=O)Cn1nnc(-c2ccc(F)cc2)n1)c1cccc(O)c1 (stereo not drawn)	JMJD2A Tudor 28µM, HP1b chromo inh inconclusive, BAZ2B block inconclusive
CNC(=O)C1CCC(Cn2c(=O)c3sccc3n(CC(=O)Nc3ccccc3)c2=O)CC1 (stereo not drawn)	none (no result: Sfp inh, L3MBTL1 inh)
CCCCN(C(=O)c1ccc2c(c1)OCCO2)c1c(N)n(CC(C)C)c(=O)[nH]c1=O	G9a inh 44.7µM (no result: Sfp inh)
CCOC(=O)C1(C)/C(=N/Nc2ccc(S(N)(=O)=O)cc2)C(=O)C(=O)N1c1ccccc1 (stereo not drawn)	G9a inh 35µM (no result: L3MBTL1 inh)
O=C(/C=C/c1cccs1)Nc1scc(-c2ccccc2)c1C(=O)O	Sfp inh 31.6µM, G9a inh 31.6µM, JMJD2A Tudor 7.08µM, HP1b chromo inh inconclusive (no result: L3MBTL1 inh, BAZ2B block)
COc1ccc(C(=O)Nc2cccc(-c3cn4ccsc4n3)c2)cc1OC	none (no result: Sfp inh, L3MBTL1 inh)
CCSc1ccccc1C(=O)NCc1ccc(S(N)(=O)=O)cc1	G9a inh inconclusive
COc1cccc(OCC(O)CN2CCN(CCN3C(=O)c4cccc5cccc(c45)C3=O)CC2)c1 (stereo not drawn)	G9a inh 50.1µM, JMJD2A Tudor inconclusive
Cc1cccc(N2CCN(C(=O)c3cccc(-n4c(C)nc5cccnc54)c3)CC2C)c1 (stereo not drawn)	G9a inh inconclusive (no result: Sfp inh, L3MBTL1 inh)
Cc1cc(C)n(CCc2nc(-c3ccc(C)o3)cs2)n1	Sfp inh 8.91µM, G9a inh inconclusive, JMJD2A Tudor 79.4µM, HP1b chromo inh inconclusive, BAZ2B block inconclusive (no result: L3MBTL1 inh)
COCCNC(=S)NN(c1ccccc1)c1ccccc1	Sfp inh inconclusive, G9a inh 28µM
C#CCOCCOCCOCCNc1nc(OC)nc(N2CCN(C(=O)[C@H](CCCCN)n3cc(C(N)CO)nn3)CC2)n1 (stereo partly drawn)	BAZ2B block inconclusive (no result: JMJD2A Tudor, HP1b chromo inh, L3MBTL1 inh)
Cc1cccc(N2CCN(S(=O)(=O)c3ccc4c(c3)CCN4C(=O)CCC(=O)O)CC2C)c1 (stereo not drawn)	G9a inh inconclusive, JMJD2A Tudor 56µM, HP1b chromo inh inconclusive, BAZ2B block inconclusive (no result: L3MBTL1 inh)
CC(=O)OC(C[N+]1(C)CCCCCC1)c1ccccc1 (stereo not drawn)	none (no result: L3MBTL1 inh)
O=C(CSC1=NCCS1)NCc1ccco1	JMJD2A Tudor 18µM
COc1ccc(-n2nnc(-c3nsc(NC(=O)c4cccc(C)c4)n3)c2C)cc1OC	none (no result: Sfp inh, L3MBTL1 inh)
O=C(N/N=C/c1ccccc1O)C1SCCCS1	JMJD2A Tudor inconclusive, BAZ2B block 79.4µM
CC(C)NC(=O)N1CCCC2(CCN(S(=O)(=O)c3ccccc3)CC2)C1	none (no result: JMJD2A Tudor, HP1b chromo inh, L3MBTL1 inh, BAZ2B block)
COC(=O)c1ccc(N2C(=O)CC(SCC(=O)Nc3ccc(OC)cc3)C2=O)cc1 (stereo not drawn)	none (no result: G9a inh, L3MBTL1 inh)
COc1ccc(Cl)cc1NC(=O)C(C)Sc1nncn1C (stereo not drawn)	none
O=[N+]([O-])c1ccc(-c2csc3[n+]2CCS3)cc1	Sfp inh 11.2µM, G9a inh 35.5µM (no result: L3MBTL1 inh)
CCOC(=O)C1CCC(CN(Cc2c(Cl)cccc2Cl)S(=O)(=O)c2ccc(F)cc2)CC1 (stereo not drawn)	none (no result: Sfp inh, L3MBTL1 inh)
C=CCn1c(SCc2nc3scc(-c4ccccc4)c3c(=O)[nH]2)nnc1-c1ccccc1F	none
CCCCC(=O)NNC(=S)NC(=O)c1ccc([N+](=O)[O-])cc1	Sfp inh 20µM, G9a inh 2.8µM, JMJD2A Tudor 32µM, HP1b chromo inh inconclusive, BAZ2B block inconclusive
